In the supplement of paper PMC7156485:
Several values for one entry are separate records, joined by “and”; a condition that tells them apart may be missing. Identical values can stand only once.

Legend:
Details in all cases: concentration: 10 µM; 24 h
HCC1569 [1] = assay: cell number relative to DMSO (% of DMSO); higher = more cells (less growth inhibition / toxicity)
Procedure, shortened: (§1)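 Cell number or H1.0 nuclear intensity appears as percent of the plate control, based on the median of replicates. Measurements came from HCC1569 and TDF cells exposed in triplicate to compounds at 10 µM for 24 h at 37 °C, then imaged in six fields per well at ×10. Positional effects were smoothed out of HCC1569 values.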

TDF [2] = assay: as above
Procedure, shortened: as §1

TDF [3] = assay: H1.0 immunofluorescence intensity relative to DMSO (% of DMSO); higher = stronger H1.0 induction, active = 120 or more
Procedure, shortened: as §1

HCC1569 [4] = assay: H1.0 immunofluorescence intensity relative to DMSO (% of DMSO); higher = stronger H1.0 induction, active = 140 or more
Procedure, shortened: as §1
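Wherever H1.0 immunofluorescence intensity relative to DMSO is given: TDF is a line of transformed human dermal fibroblasts of mesenchymal origin.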
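Wherever cell number relative to DMSO is given: TDF denotes transformed human dermal fibroblasts of mesenchymal origin.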

SMILES: O=C(Nc1cccc(C(=O)Nc2ccc(S(=O)(=O)[O-])c3cc(S(=O)(=O)[O-])cc(S(=O)(=O)[O-])c23)c1)Nc1cccc(C(=O)Nc2ccc(S(=O)(=O)[O-])c3cc(S(=O)(=O)[O-])cc(S(=O)(=O)[O-])c23)c1.[Na+].[Na+].[Na+].[Na+].[Na+].[Na+]
- cell number (HCC1569 [1]): 102
- cell number (TDF [2]): 110
- H1.0 immunofluorescence intensity (TDF [3]): 93.4 (inactive)
- H1.0 immunofluorescence intensity (HCC1569 [4]): 96 (inactive)

SMILES: O=C(O)C=Cc1cnc[nH]1 [4-Imidazoleacrylic acid]
- cell number (HCC1569 [1]): 101
- cell number (TDF [2]): 107
- H1.0 immunofluorescence intensity (TDF [3]): 97.2 (inactive)
- H1.0 immunofluorescence intensity (HCC1569 [4]): 108 (inactive)

SMILES: CCCCCCCCCCCCCCSCC(=O)O [Tetradecylthioacetic acid]
- cell number (HCC1569 [1]): 104
- cell number (TDF [2]): 107
- H1.0 immunofluorescence intensity (TDF [3]): 85.8 (inactive)
- H1.0 immunofluorescence intensity (HCC1569 [4]): 102 (inactive)

SMILES: COC(=O)[C@@H](N)Cc1ccc(O)c(O)c1.Cl [L-3,4-Dihydroxyphenylalanine methyl ester hydrochloride]
- cell number (HCC1569 [1]): 102
- cell number (TDF [2]): 110
- H1.0 immunofluorescence intensity (TDF [3]): 94.8 (inactive)
- H1.0 immunofluorescence intensity (HCC1569 [4]): 96.8 (inactive)

SMILES: CC(=O)Oc1cc(C(C)C)c(OCCN(C)C)cc1C.Cl [Moxisylyte hydrochloride]
- cell number (HCC1569 [1]): 105
- cell number (TDF [2]): 104
- H1.0 immunofluorescence intensity (TDF [3]): 91.4 (inactive)
- H1.0 immunofluorescence intensity (HCC1569 [4]): 94.4 (inactive)

SMILES: Cl.NC12CC3CC(CC(C3)C1)C2 [Amantadine hydrochloride]
- cell number (HCC1569 [1]): 107
- cell number (TDF [2]): 109
- H1.0 immunofluorescence intensity (TDF [3]): 104 (inactive)
- H1.0 immunofluorescence intensity (HCC1569 [4]): 98.4 (inactive)

SMILES: CNC1C(OC2C(OC3C(O)C(O)C(N=C(N)N)C(O)C3N=C(N)N)OC(C)C2(O)C=O)OC(CO)C(O)C1O (stereo not drawn) [Streptomycin]
- cell number (HCC1569 [1]): 105
- cell number (TDF [2]): 103
- H1.0 immunofluorescence intensity (TDF [3]): 96.7 (inactive)
- H1.0 immunofluorescence intensity (HCC1569 [4]): 89 (inactive)

SMILES: COc1c(OCCCCN2CCN(C)CC2)cc(O)c2c(=O)cc(-c3ccccc3)oc12
- cell number (HCC1569 [1]): 25.3
- cell number (TDF [2]): 34.9
- H1.0 immunofluorescence intensity (TDF [3]): 133 (active)
- H1.0 immunofluorescence intensity (HCC1569 [4]): 119 (inactive)

SMILES: Cn1cc(C=C2C(=O)Nc3cccnc32)c2ccccc21
- cell number (HCC1569 [1]): 89.7 and 101
- cell number (TDF [2]): 104 and 96
- H1.0 immunofluorescence intensity (TDF [3]): 96 (inactive) and 95.3 (inactive)
- H1.0 immunofluorescence intensity (HCC1569 [4]): 161 (active) and 98.5 (inactive)

SMILES: CCCc1nn(C)c2c(=O)nc(-c3cc(S(=O)(=O)N4CCN(C)CC4)ccc3OCC)[nH]c12 [Sildenafil]
- cell number (HCC1569 [1]): 101
- cell number (TDF [2]): 94
- H1.0 immunofluorescence intensity (TDF [3]): 95.1 (inactive)
- H1.0 immunofluorescence intensity (HCC1569 [4]): 103 (inactive)

SMILES: O=C(c1ccc2c(c1)OCCO2)N1CCCCC1
- cell number (HCC1569 [1]): 105
- cell number (TDF [2]): 92.2
- H1.0 immunofluorescence intensity (TDF [3]): 96.7 (inactive)
- H1.0 immunofluorescence intensity (HCC1569 [4]): 107 (inactive)

SMILES: CON=C(C(=O)NC1C(=O)N2C(C(=O)[O-])=C(CSc3nc(=O)c([O-])nn3C)CSC12)c1csc(N)n1.[Na+].[Na+] (stereo not drawn) [Ceftriaxone sodium]
- cell number (HCC1569 [1]): 101
- cell number (TDF [2]): 99.8
- H1.0 immunofluorescence intensity (TDF [3]): 99.3 (inactive)
- H1.0 immunofluorescence intensity (HCC1569 [4]): 94 (inactive)

SMILES: CC[N+](C)(C)c1cccc(O)c1.[Cl-] [Edrophonium chloride]
- cell number (HCC1569 [1]): 102
- cell number (TDF [2]): 113
- H1.0 immunofluorescence intensity (TDF [3]): 96.1 (inactive)
- H1.0 immunofluorescence intensity (HCC1569 [4]): 95.7 (inactive)

SMILES: OCC1OC(OC2OC=CC3C(O)C4OC4(CO)C23)C(O)C(O)C1O (stereo not drawn) [Catalpol]
- cell number (HCC1569 [1]): 105
- cell number (TDF [2]): 106
- H1.0 immunofluorescence intensity (TDF [3]): 96.6 (inactive)
- H1.0 immunofluorescence intensity (HCC1569 [4]): 89.4 (inactive)

SMILES: CC(=O)OC1CCC2(C)C(C1)C(OC(C)=O)CC1C2CC2C3CN4CC(C)CCC4C(C)C3CCC21O (stereo not drawn) [Diacetylkorseveriline]
- cell number (HCC1569 [1]): 101
- cell number (TDF [2]): 109
- H1.0 immunofluorescence intensity (TDF [3]): 96.2 (inactive)
- H1.0 immunofluorescence intensity (HCC1569 [4]): 95.1 (inactive)

SMILES: CSCC[C@@H](C=O)NC(=O)[C@H](CC(C)C)NC(=O)[C@H](CC(C)C)NC(C)=O
- cell number (HCC1569 [1]): 99.2
- cell number (TDF [2]): 95.5
- H1.0 immunofluorescence intensity (TDF [3]): 96.4 (inactive)
- H1.0 immunofluorescence intensity (HCC1569 [4]): 92.2 (inactive)

SMILES: CC(Cc1ccccc1)Nc1ncnc2c1ncn2C1OC(CO)C(O)C1O (stereo not drawn) [R(-)-N6-(2-Phenylisopropyl)adenosine]
- cell number (HCC1569 [1]): 107
- cell number (TDF [2]): 96.5
- H1.0 immunofluorescence intensity (TDF [3]): 93.6 (inactive)
- H1.0 immunofluorescence intensity (HCC1569 [4]): 102 (inactive)

SMILES: CC1CCc2c(N3CCC(O)CC3)c(F)cc3c(=O)c(C(=O)O)cn1c23 (stereo not drawn) [Nadifloxacin]
- cell number (HCC1569 [1]): 107
- cell number (TDF [2]): 89.2
- H1.0 immunofluorescence intensity (TDF [3]): 98.7 (inactive)
- H1.0 immunofluorescence intensity (HCC1569 [4]): 101 (inactive)

SMILES: Cc1ccc(N(CC2=NCCN2)c2cccc(O)c2)cc1 [Phentolamine]
- cell number (HCC1569 [1]): 107
- cell number (TDF [2]): 100
- H1.0 immunofluorescence intensity (TDF [3]): 99.7 (inactive)
- H1.0 immunofluorescence intensity (HCC1569 [4]): 96.6 (inactive)

SMILES: CCCCCCCCCCCCCCCCCCCCC(=O)O [Heneicosanoic acid]
- cell number (HCC1569 [1]): 102
- cell number (TDF [2]): 95.5
- H1.0 immunofluorescence intensity (TDF [3]): 98.5 (inactive)
- H1.0 immunofluorescence intensity (HCC1569 [4]): 103 (inactive)

SMILES: CCCCCCCCCCCCCCC(F)C(=O)O (stereo not drawn) [2-Fluoropalmitic acid]
- cell number (HCC1569 [1]): 105
- cell number (TDF [2]): 102
- H1.0 immunofluorescence intensity (TDF [3]): 99.7 (inactive)
- H1.0 immunofluorescence intensity (HCC1569 [4]): 104 (inactive)

SMILES: CC1CS(=O)(=O)CCN1/N=C/c1ccc([N+](=O)[O-])o1 (stereo not drawn)
- cell number (HCC1569 [1]): 96.4
- cell number (TDF [2]): 102
- H1.0 immunofluorescence intensity (TDF [3]): 98.5 (inactive)
- H1.0 immunofluorescence intensity (HCC1569 [4]): 95.5 (inactive)
